Where “and” joins values, the source holds several entries; their conditions need not be identical. Equal values may be shown once. About 37,000 (12%) of roughly 300,000 compounds were called active. Many of the other results were omitted from the sample, so actives are more common in it than they were. Unmarked numbers belong to inactive results. Cut-off read from the data, not from the text of the source: active = max response mostly above about 13% (no sharp cut-off); inactive = mostly below about 14%.

This assay is described as follows: Cycloheximide Counterscreen for Small Molecule Inhibitors of Shiga Toxin. Note: read at 38.3 µM for the half of the compounds with a filed dose; 0% is about no effect. The following applies: cell reporter, cycloheximide protein synthesis inhibition counterscreen; hits give high values. Background: The purpose of a counterscreen is to sort out artefacts and off-target activity.
Take `O=C(Nc1ccc(F)c([N+](=O)[O-])c1)C1CC(=O)N(Cc2ccccc2)C1` (centres undefined): the max response was -3.3%.

Consider `CCc1cc2c(=O)n(-c3ccccc3)c(SCC(=O)O)nc2s1`, for which the max response was -0.568%.

Turning to `COc1ccc(C(C(=O)NC(C)(C)C)N(C(=O)Cn2nnc3ccccc32)c2ccc(C(C)=O)cc2)cc1O` (centres undefined), the max response is 14.1% (active).

Turning to `COc1ccc(-c2cc(C(F)(F)F)nc(SCC(=O)Nc3ccc4c(c3)OCO4)n2)cc1OC`, the max response is 0.778%.

As to `O=c1c2ccccc2ncn1/N=C/c1ccccc1`, the max response is 40.3% (active).

`CN(C(=O)CSc1nnc(-c2n[nH]c3ccccc23)o1)c1ccccc1`: the max response was 15.1% (active).

Take `CCOc1ccc(N2C(=O)/C(=C/c3ccc(C)o3)N(C)C2=S)cc1`: the max response was -2.62%.

On to `Cc1[nH]c(=O)c(C(=O)/C=C/c2ccccc2)c2c1CCCC2`, for which the max response is -1.39%.

As for `O=C(CN1C(=O)C2C3C=CC(C3)C2C1=O)Nc1nc(-c2ccccn2)cs1` (centres undefined), the max response was -1.06%.

For the compound `COc1ccc(S(=O)(=O)N2CN(CCc3ccc(OC)c(OC)c3)c3nc4ccccc4nc32)cc1`, the max response is -0.593%.

As to `COc1cc(C(O)c2nc3ccccc3n2C)cc(OC)c1OC` (centres undefined), the max response was 0.887%.

Take `COc1cccc(CC2(CO)CCCN(Cc3nc(-c4cccs4)oc3C)C2)c1` (centres undefined): the max response was 1.79%.

On to `CCc1nccn1CCC(=O)N1CCCC(N2CCN(c3ccccc3F)CC2)C1` (centres undefined), for which the max response was 15.2%.

Consider `CS(=O)(=O)c1ccc(Cl)c(NC(=O)Nc2ccccc2)c1`, for which the max response was -1.05%.

For the compound `Cc1cccc(NC(=O)c2nc[nH]c2C(=O)NCC(=O)OCc2ccccc2)c1`, the max response is 1.03%.

For `COc1ccc(C2(CNC(=O)C(c3ccccc3)c3ccccc3)CCOCC2)cc1OC`, the max response is 4.44%.

As for `Cc1ccccc1-c1ccc(C(=O)O)s1`, the max response is 27.3%.

For `CCCC[C@]12Cc3cc(OC)c(OC)cc3C(O1)C1=C(CC3(CCCCC3)OC1=O)O2`, the max response is -1.97%.

Consider `C/C(=C\C(=O)c1ccc(Br)cc1)N1CCCCC1`, for which the max response was -3.58%.

With `O=C(CN(C(=O)CNC(=O)c1cccs1)c1cccc(F)c1)NC1CCCCC1`, the max response was 0.305%.

Consider `Cc1ccc(C(=O)Nc2nc(N)n(-c3ccccc3)n2)cc1`, for which the max response was 20.3% (active).

On to `CCOC(=O)CSc1nnc(CNc2ccc(F)cc2)o1`, for which the max response was -0.571%.

With `N/C(=N\OC(=O)c1ccc2c(c1)OCO2)c1ccc(Br)cc1`, the max response was 32.7% (active).

As to `O=C(Nc1ccc2c(c1)CCC2)c1ccc(Br)s1`, the max response is 72% (active).

Turning to `Cn1c(Cc2cccs2)nnc1SCC(=O)Nc1ccccc1`, the max response is -0.893%.

With `CCSc1nc(O)c(C(c2cccc(OC)c2)c2c(O)nc(SCC)[nH]c2=O)c(=O)[nH]1`, the max response is 4%.

Take `NC(=O)C1CCN(Cc2nc3c(Br)cc(Br)cc3c(=O)[nH]2)CC1`: the max response was 4.18%.

Consider `O=C(NCc1ccccc1)C(c1ccco1)N(C(=O)c1csnn1)c1ccccc1F` (centres undefined), for which the max response is -6.55%.

Turning to `CCc1ccc(NC(=O)CS(=O)CC(=O)N2CCN(c3ccccc3F)CC2)cc1` (centres undefined), the max response is 3.43%.

`CCN1C(=O)C(C(=O)NC(C)c2ccccc2)C2CC1(C)Oc1ccccc12` (centres undefined): the max response is -6.07%.

Regarding `CN=C1S/C(=C\c2c(OC)cc(OC)cc2OC)C(=O)N1C`, the max response was -4.61%.

`COCCCN1C(=O)c2ccc(C(=O)OCC(=O)NCc3ccccc3OC)cc2C1=O`: the max response was -6.08%.

In the case of `S=C(Nc1cccc(Cl)c1)Nc1ccc2c(c1)OCCO2`, the max response was 42.2% (active).

For `O=C(Nc1ccc(CN2CCOCC2)cc1)c1cc(Cl)ccc1Cl`, the max response was -1.65%.

For the compound `CCOC(=O)/C(C#N)=C/c1ccc(OCC(=O)Nc2ccccc2)c(OC)c1`, the max response was 22.6% (active).

As to `Brc1ccc(CSc2ccc(-c3ccco3)nn2)cc1`, the max response is 28.4% (active).

For `COc1ccc(NC(=O)CN(C)C(=O)CNC(=O)C2CCCCC2)cc1`, the max response was 4.44%.

For `CCNC(=S)NNC(=O)c1ccc2ncccc2c1`, the max response is 23.2%.

On to `CCOc1ccc(C(O)Cn2c(=N)n(CCN3CCCCC3)c3ccccc32)cc1` (centres undefined), for which the max response is -4.27%.

For the compound `CCOC(=O)N1CCN(C(=O)COc2ccc(Cl)cc2C)CC1`, the max response is -3.61%.

On to `CC(c1ccco1)N(C(=O)COc1ccccc1[N+](=O)[O-])c1ccccn1` (centres undefined), for which the max response was 20.7%.

Turning to `O=C(CNC(=O)c1cccs1)N/N=C/c1cccc(Br)c1`, the max response was -3.86%.

On to `CN(Cc1ccccc1)C(=O)c1ccc(NC2=NC3CS(=O)(=O)CC3S2)cc1` (centres undefined), for which the max response is 0.883%.

Take `COc1cc(NC(=O)CCNC(=O)Cn2ccc3ccccc3c2=O)cc(OC)c1OC`: the max response was -5.95%.

`C/C(Cc1ccccc1)=N\NC(=O)CNC(=O)c1ccc2c(c1)OCCO2`: the max response is -2.54%.

For the compound `COc1ccc(CN2CCCC(C(=O)N3CCCCC3)C2)cc1` (centres undefined), the max response is -1.73%.

Turning to `O=C(CN1CCN(S(=O)(=O)c2ccc(Cl)s2)CC1)NCc1ccc(Cl)cc1`, the max response is 30.7% (active).

In the case of `CCCCN1Cc2c(nc3cc(-c4ccccc4)[nH]n3c2=O)C1=O`, the max response is 7.79%.

As to `O=C(CSCc1ccc([N+](=O)[O-])cc1)Nc1cccc(C(=O)Nc2ccccc2C(=O)O)c1`, the max response was -3.69%.

For `CCC(CC)c1nnc(NC(=O)c2nn(C)c(=O)c3ccccc23)s1`, the max response was -3.83%.

As for `CSc1ccc(C#N)cc1NC(=O)c1ccc(Cl)cc1`, the max response was 6.79%.

On to `O=C(NCCCN1CCCCCC1)c1ccc(N2CCCC2=O)cc1`, for which the max response is -4.57%.

Take `Cc1ccc(-c2noc(CN3CCN(Cc4ccccc4)CC3)n2)cc1`: the max response is 9.63%.

Regarding `O=C(NCc1cccnc1)c1nc(-c2cccs2)no1`, the max response was 13.1%.

Consider `O=C(Nc1nnc(C2COc3ccccc3O2)o1)c1ccc(F)cc1` (centres undefined), for which the max response is 1.61%.

`COc1cc(OC)c(C(=O)Nc2ccc(N(C)C)cc2)cc1OC`: the max response was 40.8% (active).

On to `COc1ccccc1Nc1ncnc2c1oc1ccccc12`, for which the max response is 22.8% (active).

With `COc1ccc(NC(=O)C(NC(C)=O)C(=O)NCc2ccccc2Cl)cc1` (centres undefined), the max response is 1.56%.

Take `Cc1n[nH]c(=O)nc1N/N=C/c1cccs1`: the max response was 25.7% (active).

For `COc1cc(/C=N/Nc2ccc(C)cc2)cc(Br)c1O`, the max response is 7.52%.

With `CN1C(=O)/C(=C/c2ccc(C(=O)NC3CCCC3)cc2)Oc2ccccc21`, the max response was 7.07%.

Take `C#CCNc1ccc(C(=O)OCC)cc1`: the max response was 31.8% (active).

On to `CN(C)CCCSc1ccccc1NC(=O)/C=C/c1ccccc1`, for which the max response was 5.31%.

Regarding `CCOc1cccc(-c2nnc(SCC(=O)NC3CC3)n2C)c1`, the max response is 5.85%.

Turning to `COc1ccc(/C=C/C(=O)c2cc(Br)ccc(=O)c2O)cc1`, the max response was -1.31%.

Consider `O=[N+]([O-])c1ccccc1S(=O)(=O)Nc1cccc2cccnc12`, for which the max response was 10.3% and 10.1% and -3.71%.

For `OCCNc1nc2ccccc2n1-c1ncnc2sc3c(c12)CCC3`, the max response was -6.62%.

With `Cc1ccc(NC(=O)c2ccccn2)cc1S(=O)(=O)N1CCOCC1`, the max response is 2.74%.

Take `Cc1ccc(N=Nc2c(C)[nH]n(-c3ccccc3)c2=O)cc1`: the max response is 7.15%.

As to `COc1ccc(CCNC2=CC(=O)CC(C)(C)C2)cc1`, the max response was 17%.

`O=C(CN1CCN(C(=O)C2CCCO2)CC1)Nc1c(Cl)cccc1Cl` (centres undefined): the max response was -1.69%.

In the case of `Cc1ccccc1NC(=O)NNC(=O)OC(C)(C)C`, the max response was -3.59%.

On to `Cc1ccc(-c2nc3c(cnn3-c3ccccc3)c(=O)o2)cc1`, for which the max response is -3.4%.

In the case of `COc1ccc(NC(=O)/C(Cl)=C(/Cl)S(=O)Cc2ccc(C)cc2)cn1` (centres undefined), the max response is -12.1%.

With `O=C(Nc1ccccc1N1CCCC1)c1ccc2ccccc2c1`, the max response was 18.5%.

Turning to `CC(=O)N1CCSc2ccc(S(=O)(=O)N3CCC(C)CC3)cc21`, the max response was 11.3%.

Turning to `CC(NC(=O)C1CCCN(S(=O)(=O)c2ccc(-n3cnnn3)cc2)C1)c1ccc(F)cc1` (centres undefined), the max response was 1.89%.

As to `Cc1ccc(C2CCN(C(=S)Nc3cccc(Cl)c3)C2)cc1` (centres undefined), the max response is 23.2% (active).

`Cc1ccc(CNC(=O)C2(C(F)(F)F)C/C(=C\Cc3ccccc3)CCCO2)o1` (centres undefined): the max response was -3.33% and -3.22%.

Take `O=C(c1cccc(F)c1)N1CCN(c2ccc([N+](=O)[O-])c3cccnc23)CC1`: the max response is -5.99%.

Regarding `Cc1ccc(NC(=O)CN2CCC3(O)CCCCC3C2c2ccc3c(c2)OCO3)c(C)c1` (centres undefined), the max response was -2.23%.

As to `O=C(Nc1ccc(S(=O)(=O)N2CCOCC2)cc1)c1ccc2ncsc2c1`, the max response was 43.1% (active).

Consider `O=C(CCN1C(=O)c2ccccc2C1=O)NCCN1CCOCC1`, for which the max response was -0.442%.

Consider `CCOc1ccc(CN2CCC(n3nccc3NC(=O)C3CC3)CC2)cc1CO`, for which the max response was -1.74%.

As to `O=C(CC1SCCNC1=O)Nc1ccc(Cl)cc1` (centres undefined), the max response was 21.9% (active).

For `O=C(NNC(=O)c1csc(-c2cccnc2)n1)Nc1ccc(Cl)cc1`, the max response is 1.7%.

With `COc1ccc(NC(=O)NCCN2CCN(c3ccc(C)cc3)CC2)c(Cl)c1`, the max response was -1.67%.

As to `COc1cccc(NC(=O)c2ccc(Cn3cc([N+](=O)[O-])cn3)o2)c1`, the max response is 1.95%.

Consider `C=CCn1c(Oc2ccc(C(=O)OC)cc2)nc2c1c(=O)n(C)c(=O)n2C`, for which the max response is -5.23%.

For `Cc1cnc(NC(=O)CSc2nnc(-c3ccccc3)n2Cc2ccccc2)s1`, the max response was -3.18%.

Regarding `Cc1ccc(S(=O)(=O)/N=C(\CN2CCOCC2)N2CCOCC2)cc1`, the max response is -4.56%.

Regarding `O=C(Nc1ccc2oc(-c3ccccc3F)nc2c1)c1ccco1`, the max response is 47.3% (active).

`CCOc1ccc(Br)cc1CSC(=N)N`: the max response is -0.921%.

In the case of `Cc1ccc(Cl)c(NC(=O)CN2CCN(C=O)CC2)c1`, the max response was 5.32%.
